Results filed as inconclusive are left out. Active and inactive are the calls of the source.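 How the source made its calls, unless noted: active means response below a set limit, under 55% cells CD8-positive and vesicle-bound, and CD8 cells' 90th-percentile brightness under 279; inactive means the rest.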
What was measured:
[1] = yeast TOR pathway RPL19A-GFP modulators, primary screen, cell-based, S. cerevisiae, multiplex flow cytometry (AID 1862; in the data active means percent of DMSO control GFP below about 86%;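 further: lower values mimic rapamycin by blocking the RPL19A rise seen in DMSO cells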); conditions: S. cerevisiae RPL19A-GFP strain, flow cytometry fluorescence, 3 h; at 10 µM; stronger effect = lower value
[2] = modulators of MEP2-GFP levels in yeast, primary screen, S. cerevisiae, multiplex flow cytometry (AID 1867;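 active means GFP response, as percent of the DMSO control, above the screen-wide mean plus 3 SD, about 139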;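 further: median GFP channel fluorescence of barcode-gated MEP2-GFP cells measured by flow cytometry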); conditions: S. cerevisiae MEP2-GFP strain, 3 h, at 10 µM, stronger effect = higher value, 100% means same as DMSO wells
[3] = modulators of CIT2-GFP expression in yeast, primary screen, S. cerevisiae, GFP fusion, multiplex flow cytometry (AID 1870;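 active means percent response above a set limit, the screen-wide mean plus 3 SD, cut at about 130% in these data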;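 further: barcoded CIT2-GFP strain pooled with four other GFP strains with rapamycin as positive control; median GFP fluorescence per well over plate mean of DMSO wells so 100% = DMSO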); conditions: 3 h, at 10 µM, stronger effect = higher value
[4] = modulators of LAP4-GFP expression in yeast, primary screen, S. cerevisiae, multiplex flow cytometry (AID 1873;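 active means GFP signal, as percent of the solvent control, above the screen mean plus 3 SD, about 149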); conditions: 3 h, at 10 µM, stronger effect = higher value
[5] = modulators of AGP1-GFP expression in yeast TOR pathway, primary screen, cell-based, multiplex flow cytometry, S. cerevisiae (AID 1887;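 active means GFP signal above the screen-wide mean plus 3 SD, that is over about 124.5% of the solvent control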;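 further: AGP1-GFP fusion strain of S. cerevisiae within a five-strain barcoded multiplex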); conditions: 3 h, at 10 µM, stronger effect = higher value
[6] = inhibitors of CD8+ T cell-vesicle binding, pilot screen, LFA-1/ICAM-1 modulator project, MLPCN validation set, flow cytometry (AID 2523); conditions: 2C mouse CD8+ T cells, at 7 µM, stronger effect = lower value; double positive events: measured here: CD8+/vesicle+ event percentage;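 on vesicle binding response: mean PE anti-B7-1 fluorescence of CD8+ cells relative to row control; 100% = QL9-loaded vesicles with DMSO vehicle in the same plate row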
[7] = biological target: Integrin beta-1 (Homo sapiens) + Integrin alpha-4 (Homo sapiens) (UniProt P13612+P05556); test: inhibition of HUTS-21 binding to VLA-4, pilot screen, VLA-4 allosteric modulator project, U937 cells, HUTS-21 mAb, flow cytometry, validation set (AID 2674;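 active means inhibition above 50%, about 3 SD of the validation set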;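 further: antibody binding induced by the VLA-4 ligand LDV present at three times its Kd; 0% = LDV ligand with antibody and no compound and 100% = antibody without LDV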); conditions: HUTS-21 LIBS mAb binding, at 6.7 µM, stronger effect = higher value, binding induced by LDV ligand
[8] = superoxide lowering in aged yeast cells, pilot screen, validation compound set (AID 2706;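 active means superoxide response below 65% of plate, a cut near 3 SD across the whole screen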;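 further: yeast exposed to compound for one week at 30 degrees C before staining; 100% = mean of all compound wells on the same plate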); conditions: S. cerevisiae aging, superoxide DHE fluorescence; at 10 µM; stronger effect = lower value
[9] = biological target: Beta-adrenergic receptor kinase 1 (Homo sapiens) (UniProt P25098); test: GRK2 binders displacing RNA aptamer, biochemical, validation, human GRK2, bead flow cytometry (AID 488806;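 active means aptamer binding inhibition above 30%, about 3 SD of noise from non-fluorescent compounds; inactive means inhibition at or below 30%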); conditions: bead-bound GRK2, FAM-aptamer displacement, at 10 µM, stronger effect = higher value
[10] = biological target: Beta-2 adrenergic receptor (Homo sapiens) (UniProt P07550); test: beta2AR agonists driving receptor internalization, pilot screen, cell-based, FAP fluorogen, flow cytometry, validation set (AID 504459;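 active means percent response above 42, roughly 3 SD of non-fluorescent test compounds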;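 further: agonist-driven loss of surface beta2AR via internalization measured by FAP dye flow cytometry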); conditions: Am2.2-beta2AR cells, FAP surface receptor flow cytometry; at 10 µM; stronger effect = higher value
[11] = biological target: AP-2 complex subunit beta (Homo sapiens) (UniProt P63010); test: inhibitors of arrestin peptide binding to AP2, pilot screen, biochemical, validation set, GST-AP2 beads, flow cytometry (AID 504541;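 active means inhibition above 54%, about 3 SD of non-fluorescent compounds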;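 further: AP2 carries R879A mutation and is captured from E. coli lysate; bead-bound FITC arrestin peptide fluorescence measuring arrestin peptide binding to AP2; 0% = DMSO wells and 100% = excess unlabeled arrestin peptide control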); conditions: FITC arrestin peptide, at 10 µM, stronger effect = higher value, AP2 beta2 appendage fragment, R879A mutant
[12] = yeast V-ATPase proton transport modulators, S. cerevisiae, pHLuorin, HTS validation (AID 504600; in the data active means response above about 15%;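 further: plate controls were DMSO for no effect and reference compound for full effect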); conditions: S. cerevisiae pHLuorin cytosolic pH, at 10 µM, stronger effect = higher value
[13] = tested on: anti-desmoglein-3 scFv antibody binding to human DSG3; test: inhibitors of anti-DSG3 scFv binding to DSG3, pilot screen, biochemical, validation compound set, bead-based, flow cytometry (AID 588368;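 active means binding below the plate cutoff, the plate median minus 3 SD, with a reading above zero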;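 further: signal is the median channel fluorescence of bead-bound GFP antibody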); conditions: Protein G beads, DSG3-Fc, scFv-GFP binding, at 10 µM, stronger effect = lower value
[14] = inhibitors of fungal efflux pumps CDR1, CDR2, MDR1, pilot screen, validation compound set, multiplex, phenotypic (AID 588506;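 active means efflux inhibition above 0.42, the validation set average plus 4 SD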;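 further: Nile Red retained in cells so higher fluorescence means more efflux inhibition; 0 = negative control wells and 1 = enniatin B 25 µM full block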); conditions: S. cerevisiae pump-expressing triplex, Nile Red efflux flow cytometry; at 10 µM; stronger effect = higher value; the pumps come from Candida albicans
[15] = biological target: ATP-binding cassette sub-family B member 6 (Homo sapiens) (UniProt Q9NP58); test: ABCB6 transporter inhibitors, pilot screen, K562-ABCB6 cells, flow cytometry, validation set (AID 588550;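 active means inhibition above the screen-wide mean plus 3 SD, about 51%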;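 further: 0% = DMSO wells and 100% = benzethonium chloride 70 µM positive control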); conditions: K562-ABCB6 porphyrin accumulation, 1 h, at 10 µM, stronger effect = higher value
[16] = promoters of myeloid differentiation in arrested cells, primary screen, cell-based, GFP/MAC1 double positive, flow cytometry, validation set (AID 588685;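 active means differentiation response of at least 50%, scaled between solvent and reference control, from cells with both markers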;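 further: compound exposure lasts four days before antibody staining and flow analysis; 0% = DMSO wells and 100% = 5 µM fulvestrant positive control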); conditions: ER-HoxA9 marrow cells, stronger effect = higher value, normalized: vehicle 0, fulvestrant 100

ATP-binding cassette sub-family B member 6 (Homo sapiens), sequence (Q9NP58 whole entry, looked up): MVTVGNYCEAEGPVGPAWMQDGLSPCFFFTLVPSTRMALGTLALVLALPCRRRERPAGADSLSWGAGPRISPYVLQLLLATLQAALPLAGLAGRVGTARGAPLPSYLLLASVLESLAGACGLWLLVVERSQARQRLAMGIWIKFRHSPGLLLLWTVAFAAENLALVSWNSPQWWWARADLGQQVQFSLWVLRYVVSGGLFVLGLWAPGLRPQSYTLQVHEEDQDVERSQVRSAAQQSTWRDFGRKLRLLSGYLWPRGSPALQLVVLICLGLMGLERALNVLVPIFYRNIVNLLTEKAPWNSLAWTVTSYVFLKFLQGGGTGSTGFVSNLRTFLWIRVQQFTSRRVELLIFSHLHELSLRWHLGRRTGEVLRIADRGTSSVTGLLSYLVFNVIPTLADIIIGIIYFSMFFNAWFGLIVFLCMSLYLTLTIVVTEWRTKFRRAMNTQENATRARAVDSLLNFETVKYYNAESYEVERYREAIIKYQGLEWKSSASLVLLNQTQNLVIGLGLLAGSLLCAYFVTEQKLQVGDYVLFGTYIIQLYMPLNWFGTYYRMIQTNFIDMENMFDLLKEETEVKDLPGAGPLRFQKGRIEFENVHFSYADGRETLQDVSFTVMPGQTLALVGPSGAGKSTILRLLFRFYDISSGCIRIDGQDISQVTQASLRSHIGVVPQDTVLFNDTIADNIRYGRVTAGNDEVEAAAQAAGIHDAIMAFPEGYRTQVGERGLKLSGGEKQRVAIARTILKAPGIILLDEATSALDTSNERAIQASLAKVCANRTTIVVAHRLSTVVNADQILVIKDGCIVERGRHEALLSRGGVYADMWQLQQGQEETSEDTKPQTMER
Beta-adrenergic receptor kinase 1 (Homo sapiens), sequence (P25098 whole entry, looked up): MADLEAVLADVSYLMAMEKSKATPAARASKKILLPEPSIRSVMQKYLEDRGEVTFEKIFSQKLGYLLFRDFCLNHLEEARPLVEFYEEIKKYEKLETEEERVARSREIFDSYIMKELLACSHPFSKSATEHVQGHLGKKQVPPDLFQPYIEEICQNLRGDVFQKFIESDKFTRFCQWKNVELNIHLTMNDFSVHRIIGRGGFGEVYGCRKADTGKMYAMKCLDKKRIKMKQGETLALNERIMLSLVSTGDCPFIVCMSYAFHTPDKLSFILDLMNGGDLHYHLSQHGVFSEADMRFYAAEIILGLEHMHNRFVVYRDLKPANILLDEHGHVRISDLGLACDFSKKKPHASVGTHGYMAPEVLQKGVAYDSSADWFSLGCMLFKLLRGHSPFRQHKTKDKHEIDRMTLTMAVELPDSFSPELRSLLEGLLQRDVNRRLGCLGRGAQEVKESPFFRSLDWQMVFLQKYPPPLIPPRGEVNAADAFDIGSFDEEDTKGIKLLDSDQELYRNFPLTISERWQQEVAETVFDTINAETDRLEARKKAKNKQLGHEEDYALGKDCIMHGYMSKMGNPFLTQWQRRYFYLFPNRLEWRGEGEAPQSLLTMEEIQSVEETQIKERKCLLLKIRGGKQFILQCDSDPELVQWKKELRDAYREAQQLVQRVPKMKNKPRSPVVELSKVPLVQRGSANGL
Beta-2 adrenergic receptor (Homo sapiens), sequence (P07550 whole entry, looked up): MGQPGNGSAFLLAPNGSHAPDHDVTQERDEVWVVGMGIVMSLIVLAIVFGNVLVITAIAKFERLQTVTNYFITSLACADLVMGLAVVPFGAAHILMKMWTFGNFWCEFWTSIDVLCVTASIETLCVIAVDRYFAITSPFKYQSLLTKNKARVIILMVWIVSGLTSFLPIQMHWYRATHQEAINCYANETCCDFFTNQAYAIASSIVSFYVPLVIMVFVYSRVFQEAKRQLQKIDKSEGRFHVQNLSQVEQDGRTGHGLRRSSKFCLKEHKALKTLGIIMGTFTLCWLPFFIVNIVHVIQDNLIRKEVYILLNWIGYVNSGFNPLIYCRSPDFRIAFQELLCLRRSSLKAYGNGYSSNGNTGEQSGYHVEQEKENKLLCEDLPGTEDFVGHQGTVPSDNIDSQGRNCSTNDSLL
AP-2 complex subunit beta (Homo sapiens), sequence (P63010 whole entry, looked up, the tested form may be a part, one chain of several): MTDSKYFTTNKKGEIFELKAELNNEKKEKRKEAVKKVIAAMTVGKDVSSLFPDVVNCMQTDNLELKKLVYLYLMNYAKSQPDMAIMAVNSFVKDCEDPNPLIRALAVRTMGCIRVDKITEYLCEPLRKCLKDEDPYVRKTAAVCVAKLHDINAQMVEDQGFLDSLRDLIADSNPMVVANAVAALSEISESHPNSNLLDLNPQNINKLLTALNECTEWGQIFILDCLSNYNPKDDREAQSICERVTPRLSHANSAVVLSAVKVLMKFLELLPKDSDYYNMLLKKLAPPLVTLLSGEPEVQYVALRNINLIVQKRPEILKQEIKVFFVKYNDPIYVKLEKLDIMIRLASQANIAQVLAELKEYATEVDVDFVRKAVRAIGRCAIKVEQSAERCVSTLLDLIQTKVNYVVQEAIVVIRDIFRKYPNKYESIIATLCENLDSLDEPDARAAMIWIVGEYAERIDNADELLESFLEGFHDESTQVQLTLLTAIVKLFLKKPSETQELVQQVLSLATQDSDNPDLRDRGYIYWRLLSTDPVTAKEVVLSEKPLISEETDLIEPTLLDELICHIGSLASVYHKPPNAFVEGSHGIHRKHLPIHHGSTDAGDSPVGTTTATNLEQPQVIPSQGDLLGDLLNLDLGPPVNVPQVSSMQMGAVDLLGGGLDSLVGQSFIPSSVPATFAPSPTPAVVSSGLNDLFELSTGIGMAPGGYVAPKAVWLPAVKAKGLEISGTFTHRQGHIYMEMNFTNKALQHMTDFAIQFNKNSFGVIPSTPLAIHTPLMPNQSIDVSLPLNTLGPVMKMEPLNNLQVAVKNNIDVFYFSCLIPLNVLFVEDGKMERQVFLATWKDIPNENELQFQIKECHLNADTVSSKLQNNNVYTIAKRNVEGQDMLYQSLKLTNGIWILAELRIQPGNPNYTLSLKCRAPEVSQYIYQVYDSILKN
Integrin beta-1 (Homo sapiens) + Integrin alpha-4 (Homo sapiens), sequence (P05556 whole entry, looked up): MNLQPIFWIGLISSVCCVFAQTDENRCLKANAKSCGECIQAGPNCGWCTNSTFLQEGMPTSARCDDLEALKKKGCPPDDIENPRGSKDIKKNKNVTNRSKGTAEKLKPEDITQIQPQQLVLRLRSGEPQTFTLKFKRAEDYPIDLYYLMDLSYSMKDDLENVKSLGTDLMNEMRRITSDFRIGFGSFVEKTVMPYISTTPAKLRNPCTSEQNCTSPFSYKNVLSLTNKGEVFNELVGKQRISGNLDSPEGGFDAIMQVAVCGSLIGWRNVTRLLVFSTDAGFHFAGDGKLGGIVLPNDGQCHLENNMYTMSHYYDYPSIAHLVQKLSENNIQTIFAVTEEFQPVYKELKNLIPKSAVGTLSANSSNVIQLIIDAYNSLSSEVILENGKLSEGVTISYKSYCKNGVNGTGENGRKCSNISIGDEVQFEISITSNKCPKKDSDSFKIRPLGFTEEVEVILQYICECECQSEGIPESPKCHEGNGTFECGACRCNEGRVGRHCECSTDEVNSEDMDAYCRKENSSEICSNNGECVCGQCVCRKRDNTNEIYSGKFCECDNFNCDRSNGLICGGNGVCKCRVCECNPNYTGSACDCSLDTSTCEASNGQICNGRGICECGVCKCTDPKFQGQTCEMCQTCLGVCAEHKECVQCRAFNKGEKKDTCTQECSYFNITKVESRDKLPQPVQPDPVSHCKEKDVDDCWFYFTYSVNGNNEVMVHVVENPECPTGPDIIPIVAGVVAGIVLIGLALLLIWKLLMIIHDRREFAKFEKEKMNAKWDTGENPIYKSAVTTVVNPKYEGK
Integrin beta-1 (Homo sapiens) + Integrin alpha-4 (Homo sapiens), sequence (P13612 whole entry, looked up): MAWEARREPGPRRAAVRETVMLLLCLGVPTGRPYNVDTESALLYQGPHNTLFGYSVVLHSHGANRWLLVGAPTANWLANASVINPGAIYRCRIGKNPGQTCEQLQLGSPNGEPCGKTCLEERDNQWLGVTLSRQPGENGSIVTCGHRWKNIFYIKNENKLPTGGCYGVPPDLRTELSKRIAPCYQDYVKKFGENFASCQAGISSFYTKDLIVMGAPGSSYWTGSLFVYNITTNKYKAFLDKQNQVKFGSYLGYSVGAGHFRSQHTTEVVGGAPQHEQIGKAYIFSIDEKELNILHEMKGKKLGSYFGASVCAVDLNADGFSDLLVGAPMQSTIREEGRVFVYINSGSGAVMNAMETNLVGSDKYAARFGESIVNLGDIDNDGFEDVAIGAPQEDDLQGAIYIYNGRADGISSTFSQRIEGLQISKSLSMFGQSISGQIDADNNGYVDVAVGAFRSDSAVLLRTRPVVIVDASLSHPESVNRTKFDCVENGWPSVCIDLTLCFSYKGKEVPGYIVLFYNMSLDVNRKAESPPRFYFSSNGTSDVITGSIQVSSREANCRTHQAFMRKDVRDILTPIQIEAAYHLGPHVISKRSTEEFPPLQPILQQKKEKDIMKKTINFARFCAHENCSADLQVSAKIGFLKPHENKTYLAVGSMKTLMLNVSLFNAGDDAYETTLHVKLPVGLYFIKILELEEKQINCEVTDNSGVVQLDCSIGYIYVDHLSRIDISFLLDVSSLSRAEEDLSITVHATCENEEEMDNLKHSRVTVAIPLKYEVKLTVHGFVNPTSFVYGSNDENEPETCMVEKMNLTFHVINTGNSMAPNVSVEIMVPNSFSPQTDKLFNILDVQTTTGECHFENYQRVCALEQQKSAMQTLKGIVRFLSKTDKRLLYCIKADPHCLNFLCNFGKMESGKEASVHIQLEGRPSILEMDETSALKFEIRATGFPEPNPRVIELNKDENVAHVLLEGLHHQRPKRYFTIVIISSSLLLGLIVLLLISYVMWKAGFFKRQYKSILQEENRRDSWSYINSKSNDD

| Compound | percent of DMSO control GFP [1] | GFP response vs DMSO [2] | percent response of DMSO control [3] | GFP response vs DMSO [4] | GFP response, % of DMSO [5] | double positive events [6] [%] | vesicle binding response [6] | inhibition [7] | superoxide response (% of plate) [8] | aptamer binding inhibition [9] | response [10] | inhibition [11] | response [12] | binding (% of control) [13] | efflux inhibition (fraction of control) [14] | inhibition [15] | differentiation response [16] |
| --- | --- | --- | --- | --- | --- | --- | --- | --- | --- | --- | --- | --- | --- | --- | --- | --- | --- |
| Cc1nc(NCc2ccco2)c(C#N)c2c1COC(C)(C)C2 | 102% (inactive) | 98.7% (inactive) | 96.5% (inactive) | 102% (inactive) | 92.4% (inactive) | 57.7 | 99.2% (inactive) | -9.13% (inactive) | 123% (inactive) | 4% (inactive) | 7.11% (inactive) | -2% (inactive) | 12% (inactive) | 98.8% (inactive) | -0.31 (inactive) | 15% (inactive) | -1.65% (inactive) |
| Cc1cccc(-c2ncc(CN3CCN(CC(C)C)C(CCO)C3)cn2)c1 (configuration not stated) | 104% (inactive) | 100% (inactive) | 108% (inactive) | 76.2% (inactive) | 99.2% (inactive) | 65.5 | 344% (inactive) | -3.57% (inactive) | 97.3% (inactive) | 2% (inactive) | -5.5% (inactive) | -1.77% (inactive) | 3.08% (inactive) | 101% (inactive) | 0.02 (inactive) | 15% (inactive) | 4.15% (inactive) |
| COc1cc2c(cc1OC)-c1nnc(C)n1C(C)(C)C2 | 100% (inactive) | 94.1% (inactive) | 107% (inactive) | 102% (inactive) | 100% (inactive) | 59.4 | 211% (inactive) | -1.79% (inactive) | 94.7% (inactive) | 2% (inactive) | 3.64% (inactive) | -4.56% (inactive) | 7.5% (inactive) | 100% (inactive) | -0.21 (inactive) | 4% (inactive) | -28% (inactive) |
| CC1Cc2ccccc2N1NC(=O)c1ccc(Cl)c(S(N)(=O)=O)c1 (configuration not stated) | 105% (inactive) | 103% (inactive) | 105% (inactive) | 106% (inactive) | 114% (inactive) | 41.4 | 19.9% (active) | 3.14% (inactive) | 99.9% (inactive) | 1% (inactive) | -28.6% (inactive) | 7.39% (inactive) | 2.79% (inactive) | 99.5% (inactive) | 0.04 (inactive) | 7% (inactive) | 11.8% (inactive) |
| CCN(CC)C(=O)N1CCN(C)CC1 | 101% (inactive) | 106% (inactive) | 101% (inactive) | 101% (inactive) | 108% (inactive) | 63.6 | 158% (inactive) | -3.77% (inactive) | 104% (inactive) | -1% (inactive) | -0.51% (inactive) | 7.6% (inactive) | 0.18% (inactive) | 103% (inactive) | 0.72 (active) | 9% (inactive) | -13.3% (inactive) |
| O=C(NC1CC1)C1CCN(C2CCN(C(=O)Cc3ccc(F)cc3)CC2)CC1 | 94.6% (inactive) | 136% (inactive) | 111% (inactive) | 84.7% (inactive) | 90.5% (inactive) | 38 | 48% (active) | -3.24% (inactive) | 106% (inactive) | -7% (inactive) | -2.98% (inactive) | 44.4% (inactive) | -9.52% (inactive) | 98.3% (inactive) | 0.27 (inactive) | 8% (inactive) | 6.55% (inactive) |

Source: PubChem BioAssay
